# Results taken from PubChem BioAssay (NCI).
# About 79,000 compounds went through this panel and 15% of them were active in at least one assay; those are over-represented in the sample as a whole. Unmarked numbers belong to inactive results. The source made the active and inactive calls. No stated cut-off is given here; in the data, active means growth inhibition above about 70%; inactive means the rest.
# Experiment: NCI Yeast Anticancer Drug Screen. Data for the wt2 strain (AID 169);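 further: 0% = growth of vehicle-treated yeast cultures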
# Details: S. cerevisiae wt2 strain growth inhibition, active compounds read high
# Protocol: Growth inhibition of yeast strains with defined genetic alterations is measured as a screen for potential anti-cancer activity. Selected strains with alterations in DNA damage repair or cell cycle control were exposed to compounds and growth inhibition was measured relative to vehicle treated controls. The strain used in this assay is wt2
Compound,growth inhibition (at 1.2 µM) [%],growth inhibition (at 3.7 µM) [%],growth inhibition (at 11.0 µM),growth inhibition (at 33.0 µM),growth inhibition (at 100.0 µM)
Cn1ccnc1Oc1ccc(Cl)cc1,-7,7,30%,78% (active),99% (active)
CN(C)c1ccc(Sc2ccc3nc(N)nc(N)c3c2)cc1,-4,-1,9%,7%,1%
COC(=O)c1ccc(NCC2=CC(=O)C=CC2=O)cc1O,20,56,94% (active),97% (active),92% (active)
CC(C)(C)c1nc2c(o1)C(=O)c1ccccc1C2=O,-41,-26,32%,72% (active),94% (active)
N#CSc1ccc(S(N)(=O)=O)cc1,-48,-45,-32%,-25%,50%
Cc1ccc2[nH]c3c(C)c4cc[n+](C)cc4c(C)c3c2c1,3,-19,-15%,49%,95% (active)
O=C1C=CC(=O)c2c(O)c(Nc3ccc(OC(F)(F)F)cc3)c(Cl)c(O)c21,-5,-6,-6%,21%,93% (active)
O=C1C2CC[C@@H]3C(=O)C(Cl)(Cl)[C@@H]3CCC2C1(Cl)Cl (stereo not given in full),1,3,7%,10%,14%
